Results filed as inconclusive are left out. The source made the active and inactive calls. The calls were made as follows, unless noted: active = hit-call score of the fitted dose curve at least 0.9, where 1 is the maximum; inconclusive = response in the unintended direction; inactive = score below 0.9.
Key:
[1] = ATG_TCF_b_cat_CIS: Attagene CIS-FACTORIAL HepG2 Assay for human T-Cell-Factor with beta-catenin (TCF/b-cat) (AID 2282965; active = hit-call score of the fitted dose curve at least 0.9, where 1 is the maximum; inactive = score below 0.9); details: HepG2 TCF/beta-catenin cis-reporter transcription, actives raise or lower the signal
In short: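 In this cis-format system, transfected HepG2 cells report endogenous transcription factor activity. Readout after 24 h exposure is reporter transcript abundance from RT-PCR and capillary electrophoresis, analysed for gain or loss of signal versus DMSO.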

[2] = ATG_TAL_CIS: Attagene CIS-FACTORIAL HepG2 Assay for human TAL Basal Promoter (AID 2282966; active = hit-call score of the fitted dose curve at least 0.9, where 1 is the maximum; inactive = score below 0.9;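 also: background control endpoint measuring basal TAL promoter reporter mRNA not a specific factor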); details: HepG2 Attagene cis-factorial TAL promoter reporter; actives raise or lower the signal
In short: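 HepG2 cells were transiently transfected with promoter-driven multiplexed reporter units and dosed for 24 h. Reporter mRNA was measured by RT-PCR with capillary electrophoresis fluorescence; bidirectional fits used DMSO as baseline, serving as a background control.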

[3] = ATG_VDRE_CIS: Attagene CIS-FACTORIAL HepG2 Assay for human Vitamin D Receptor Element (VDRE) (AID 2282968; active = hit-call score of the fitted dose curve at least 0.9, where 1 is the maximum; inactive = score below 0.9); details: HepG2 VDRE cis-reporter transcription, actives raise or lower the signal
In short: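 RT-PCR/CE readout of reporter mRNA; HepG2, transient transfection, 24 h dosing; DMSO baseline; bidirectional analysis.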

[4] = molecular target: X-box-binding protein 1 (Homo sapiens) (UniProt P17861); test: ATG_Xbp1_CIS: Attagene CIS-FACTORIAL HepG2 Assay for human X-box Binding Protein 1 (XBP1) (AID 2282972; active = hit-call score of the fitted dose curve at least 0.9, where 1 is the maximum; inactive = score below 0.9); details: HepG2 XBP1 cis-element reporter, Attagene multiplex; actives raise or lower the signal
In short: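 Fluorescence-labelled cDNA fragments from reporter transcripts, separated by capillary electrophoresis, give the signal. Source: HepG2 cells transfected with promoter-driven reporter units, harvested 24 h post-dose. DMSO served as reference for bidirectional curve fitting.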

[5] = ATG_GAL4_TRANS: Attagene TRANS-FACTORIAL HepG2 Assay for GAL4 (Internal Marker) (AID 2282976); details: HepG2 Attagene TRANS GAL4 internal marker reporter
In short: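 HepG2 cells transiently transfected with multiplexed GAL4-UAS reporter constructs were dosed for 24 h. Reporter mRNA was measured by RT-PCR, 6-FAM primer extension, HpaI digestion and capillary electrophoresis, and gain of signal was fitted relative to DMSO.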

[6] = molecular target: Glucocorticoid receptor (Homo sapiens) (UniProt P04150); test: ATG_GR_TRANS: Attagene TRANS-FACTORIAL HepG2 Assay for human Glucocorticoid Receptor (GR) (AID 2282978); details: HepG2 Attagene TRANS GR reporter, mRNA transcription;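 also: activators score as hits since higher reporter transcript over DMSO is fitted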
In short: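 Measurement of GAL4-UAS-driven reporter mRNA in human HepG2 liver cells 24 h post-dosing, using RT-PCR with fluorescent labelling and capillary electrophoresis; the transfected constructs report exogenous NR-GAL4 chimera activity, fitted upward against DMSO.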

[7] = molecular target: Bile acid receptor (Homo sapiens) (UniProt Q96RI1); test: ATG_FXR_TRANS: Attagene TRANS-FACTORIAL HepG2 Assay for Farnesoid X Receptor (FXR) (AID 2282979); details: HepG2 Attagene TRANS FXR-GAL4 reporter transcription;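 also: hits raise reporter mRNA above DMSO so AC50 marks FXR activation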
In short: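 HepG2 cells transiently transfected with reporter constructs in which a chimeric FXR-GAL4 protein drives a GAL4-UAS reporter; 24 h compound exposure. Reporter mRNA measured by RT-PCR, FAM labelling, HpaI digestion and capillary electrophoresis; gain-of-signal versus DMSO.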

[8] = molecular target: Oxysterols receptor LXR-alpha (Homo sapiens) (UniProt Q13133); test: ATG_LXRa_TRANS: Attagene TRANS-FACTORIAL HepG2 Assay for human Liver X Receptor alpha (LXRa) (AID 2282980); details: HepG2 Attagene TRANS reporter, LXRa transactivation
In short: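 HepG2 cells were transiently transfected with multiplexed reporter units driven by chimeric LXRa–GAL4 fusion proteins, then dosed for 24 h. Reporter mRNA was quantified by RT-PCR, fluorescent labelling and capillary electrophoresis; gain of signal fitted against DMSO baseline.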

[9] = ATG_M_32_TRANS: Attagene TRANS-FACTORIAL HepG2 Assay for M32 Transcription Factor (Internal Marker) (AID 2282984); details: HepG2 Attagene TRANS M32 internal marker reporter
In short: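 Human hepatoma HepG2, transient MRTU transfection, 24 h treatment. RNA → RT-PCR → fluorescent primer extension → HpaI digest (2 h, 37 C) → CE. Positive-direction fit vs DMSO.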

[10] = molecular target: Nuclear receptor subfamily 4 group A member 2 (Homo sapiens) (UniProt P43354); test: ATG_NURR1_TRANS: Attagene TRANS-FACTORIAL HepG2 Assay for human Nuclear Receptor Related Protein 1 (NURR1) (AID 2282985); details: HepG2 Attagene TRANS reporter, mRNA readout
In short: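 After 24 h chemical dosing, total RNA from transiently transfected HepG2 cells was reverse-transcribed and reporter cDNA PCR-amplified, FAM-labelled and analysed by capillary electrophoresis. Activity fitted in positive direction, DMSO as negative control.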

[11] = molecular target: Estrogen receptor (Homo sapiens) (UniProt P03372); test: ATG_ERa_TRANS: Attagene TRANS-FACTORIAL HepG2 Assay for human Estrogen Receptor alpha (ERa) (AID 2282970); details: HepG2 Attagene TRANS ERa GAL4 reporter, mRNA
In short: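 HepG2 cells transiently transfected with multiplexed GAL4-UAS reporter units; ERa activity read via exogenous chimeric NR-Gal4 protein. After 24 hour compound exposure, reporter mRNA measured by RT-PCR with 6-FAM labelling and capillary electrophoresis; gain-of-signal fitted relative to DMSO.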

[12] = ATG_M_19_TRANS: Attagene TRANS-FACTORIAL HepG2 Assay for M19 Transcription Factor (Internal Marker) (AID 2282974); details: HepG2 Attagene TRANS-FACTORIAL M19 internal marker reporter
In short: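 Measured here: internal-marker reporter transcript from HepG2 cells transfected with MRTUs, harvested at 24 h. cDNA PCR products were 6-FAM labelled by primer extension, cut with HpaI for 2 h at 37 C, and resolved by CE.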

[13] = molecular target: Transcriptional activator Myb (Homo sapiens) (UniProt P10242); test: ATG_Myb_CIS: Attagene CIS-FACTORIAL HepG2 Assay for human Myeloblastosis (Myb) Proto-Oncogene Transcription Factor (AID 2282986; active = hit-call score of the fitted dose curve at least 0.9, where 1 is the maximum; inactive = score below 0.9); details: HepG2 Attagene CIS-FACTORIAL Myb reporter transcription; actives raise or lower the signal
In short: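 Fluorescence signals from capillary electrophoresis of RT-PCR-amplified reporter cDNA give the read-out. Cells: HepG2 transfected with multiple cis-regulated reporter units. Exposure lasts 24 hours; DMSO defines baseline for gain or loss of signal.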

[14] = molecular target: Steroid hormone receptor ERR1 (Homo sapiens) (UniProt P11474); test: ATG_ERRa_TRANS: Attagene TRANS-FACTORIAL HepG2 Assay for human Estrogen-Related Receptor alpha (ERRa) (AID 2282971); details: HepG2 Attagene TRANS reporter, ERRa transactivation
In short: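 HepG2 cells transiently transfected with multiplexed GAL4-UAS reporter units reading chimeric ERRa-Gal4 activity; 24 h compound exposure. Reporter mRNA measured by RT-PCR, 6-FAM labelling, HpaI digest and capillary electrophoresis; gain of signal fitted versus DMSO baseline.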

[15] = molecular target: Hepatocyte nuclear factor 4-alpha (Homo sapiens) (UniProt P41235); test: ATG_HNF4a_TRANS: Attagene TRANS-FACTORIAL HepG2 Assay for human Hepatocyte Nuclear Factor 4 alpha (HNF4a) (AID 2282982); details: HepG2 HNF4a transactivation reporter, mRNA readout
In short: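 Cells used were human HepG2, transiently carrying GAL4-UAS reporter units read out against exogenous NR-GAL4 chimeras. Reporter transcript levels after 24 h dosing were quantified by fluorescent RT-PCR and capillary electrophoresis.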

[16] = ATG_M_06_TRANS: Attagene TRANS-FACTORIAL HepG2 Assay for M06 Transcription Factor (Internal Marker) (AID 2282983); details: HepG2 Attagene TRANS M06 internal marker reporter
In short: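 HepG2 cells transiently transfected with multiplexed GAL4-UAS reporter transcription units; after 24 h compound exposure, reporter mRNA measured by RT-PCR, FAM-labelled primer extension, HpaI digestion and capillary electrophoresis. Gain-of-signal fitted versus DMSO baseline; background control readout.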

[17] = ATG_TGFb_CIS: Attagene CIS-FACTORIAL HepG2 Assay for human Transforming Growth Factor (TGF) (AID 2282967; active = hit-call score of the fitted dose curve at least 0.9, where 1 is the maximum; inactive = score below 0.9); details: HepG2 Attagene CIS TGFb reporter, mRNA transcription; actives raise or lower the signal
In short: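 Transient MRTU transfection of HepG2 (FuGene 6). Dose 24 h. TriZol RNA, oligo(dT) RT, PCR, 6-FAM primer extension, HpaI cut, CE. Bidirectional fit, DMSO = baseline.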

[18] = molecular target: Estrogen-related receptor gamma (Homo sapiens) (UniProt P62508); test: ATG_ERRg_TRANS: Attagene TRANS-FACTORIAL HepG2 Assay for human Estrogen-Related Receptor gamma (ERRg) (AID 2282977); details: HepG2 Attagene TRANS reporter, ERRg transactivation;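 also: hits increase reporter signal over DMSO so potencies reflect activators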
In short: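 Transfect HepG2 with multiple GAL4-UAS reporter transcription units; dose chemicals 24 h; isolate RNA, reverse-transcribe with oligo(dT), PCR-amplify, label with 6-FAM, digest with HpaI; size fragments by capillary electrophoresis. DMSO serves as negative control.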

[19] = molecular target: Oxysterols receptor LXR-beta (Homo sapiens) (UniProt P55055); test: ATG_LXRb_TRANS: Attagene TRANS-FACTORIAL HepG2 Assay for human Liver X Receptor beta (LXRb) (AID 2282981); details: HepG2 Attagene TRANS GAL4-LXRb reporter, mRNA
In short: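 In this TRANS format, exogenous chimeric NR-Gal4 protein activity, not endogenous factors, drives reporter expression in transfected human HepG2 cells. Exposure lasted 24 h; reporter mRNA was read by fluorescent capillary electrophoresis.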

[20] = molecular target: Nuclear receptor subfamily 1 group I member 3 (Homo sapiens) (UniProt Q14994); test: ATG_CAR_TRANS: Attagene TRANS-FACTORIAL HepG2 Assay for human Constitutive Androstane Receptor (CAR) (AID 2282969); details: HepG2 Attagene TRANS-FACTORIAL CAR reporter;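 also: activators raise reporter mRNA above DMSO so AC50 marks induction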
In short: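 HepG2 cells transiently transfected with multiplexed GAL4-UAS reporter units expressing chimeric NR-Gal4 proteins; compound exposure 24 h. Reporter mRNA measured by RT-PCR, 6-FAM labelling, HpaI digestion and capillary electrophoresis; gain-of-signal fitted against DMSO baseline.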

Measured: AC50

Chain of Oxysterols receptor LXR-alpha (Homo sapiens) (Q13133 whole entry, looked up, the tested form may be a part): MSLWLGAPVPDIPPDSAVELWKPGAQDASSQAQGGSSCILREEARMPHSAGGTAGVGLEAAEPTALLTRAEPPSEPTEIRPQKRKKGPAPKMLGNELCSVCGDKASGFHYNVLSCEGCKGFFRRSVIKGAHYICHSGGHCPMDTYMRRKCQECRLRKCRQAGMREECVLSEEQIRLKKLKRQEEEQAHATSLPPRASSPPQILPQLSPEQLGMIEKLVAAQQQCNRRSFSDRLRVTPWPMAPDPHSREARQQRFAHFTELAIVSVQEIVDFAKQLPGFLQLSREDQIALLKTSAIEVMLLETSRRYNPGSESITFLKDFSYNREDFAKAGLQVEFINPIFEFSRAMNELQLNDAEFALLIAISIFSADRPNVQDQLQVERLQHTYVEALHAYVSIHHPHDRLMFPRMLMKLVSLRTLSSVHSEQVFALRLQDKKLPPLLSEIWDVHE
Chain of Hepatocyte nuclear factor 4-alpha (Homo sapiens) (P41235 whole entry, looked up, the tested form may be a part): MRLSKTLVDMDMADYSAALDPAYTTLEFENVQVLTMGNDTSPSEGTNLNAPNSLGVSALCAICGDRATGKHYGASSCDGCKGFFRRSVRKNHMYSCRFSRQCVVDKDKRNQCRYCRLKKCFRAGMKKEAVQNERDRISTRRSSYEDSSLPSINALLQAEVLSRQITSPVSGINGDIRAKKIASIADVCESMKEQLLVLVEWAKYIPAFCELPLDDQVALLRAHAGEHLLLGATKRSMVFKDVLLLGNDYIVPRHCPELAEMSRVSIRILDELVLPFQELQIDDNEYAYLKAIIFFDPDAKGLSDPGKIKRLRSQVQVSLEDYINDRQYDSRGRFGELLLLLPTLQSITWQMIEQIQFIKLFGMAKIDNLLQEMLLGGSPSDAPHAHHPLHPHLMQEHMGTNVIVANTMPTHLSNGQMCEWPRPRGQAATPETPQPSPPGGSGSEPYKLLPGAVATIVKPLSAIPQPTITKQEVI
Chain of Bile acid receptor (Homo sapiens) (Q96RI1 whole entry, looked up, the tested form may be a part): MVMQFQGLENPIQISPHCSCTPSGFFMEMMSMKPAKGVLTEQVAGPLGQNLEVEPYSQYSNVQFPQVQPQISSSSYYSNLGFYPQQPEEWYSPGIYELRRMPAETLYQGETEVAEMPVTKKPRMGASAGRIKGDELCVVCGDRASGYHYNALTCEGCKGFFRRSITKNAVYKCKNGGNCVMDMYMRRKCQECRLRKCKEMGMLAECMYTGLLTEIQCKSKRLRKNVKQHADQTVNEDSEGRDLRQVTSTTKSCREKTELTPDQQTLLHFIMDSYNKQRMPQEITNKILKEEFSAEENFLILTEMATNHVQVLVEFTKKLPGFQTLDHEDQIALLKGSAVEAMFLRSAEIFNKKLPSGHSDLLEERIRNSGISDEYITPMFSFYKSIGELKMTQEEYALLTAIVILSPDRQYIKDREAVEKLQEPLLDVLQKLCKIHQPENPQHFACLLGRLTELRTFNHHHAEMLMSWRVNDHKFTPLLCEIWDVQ
Chain of Oxysterols receptor LXR-beta (Homo sapiens) (P55055 whole entry, looked up, the tested form may be a part): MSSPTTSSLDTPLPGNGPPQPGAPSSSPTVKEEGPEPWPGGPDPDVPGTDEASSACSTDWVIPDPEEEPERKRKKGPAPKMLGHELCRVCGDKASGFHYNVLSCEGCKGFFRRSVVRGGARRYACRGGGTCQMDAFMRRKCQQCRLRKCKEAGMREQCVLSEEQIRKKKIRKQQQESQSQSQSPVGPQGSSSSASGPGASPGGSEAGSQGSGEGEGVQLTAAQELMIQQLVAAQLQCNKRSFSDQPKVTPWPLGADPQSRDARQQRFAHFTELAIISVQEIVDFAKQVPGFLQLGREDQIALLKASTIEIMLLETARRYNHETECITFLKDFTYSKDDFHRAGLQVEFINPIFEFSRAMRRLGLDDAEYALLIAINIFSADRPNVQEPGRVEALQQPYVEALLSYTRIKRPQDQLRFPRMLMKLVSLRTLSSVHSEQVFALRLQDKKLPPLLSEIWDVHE
Chain of Nuclear receptor subfamily 4 group A member 2 (Homo sapiens) (P43354 whole entry, looked up): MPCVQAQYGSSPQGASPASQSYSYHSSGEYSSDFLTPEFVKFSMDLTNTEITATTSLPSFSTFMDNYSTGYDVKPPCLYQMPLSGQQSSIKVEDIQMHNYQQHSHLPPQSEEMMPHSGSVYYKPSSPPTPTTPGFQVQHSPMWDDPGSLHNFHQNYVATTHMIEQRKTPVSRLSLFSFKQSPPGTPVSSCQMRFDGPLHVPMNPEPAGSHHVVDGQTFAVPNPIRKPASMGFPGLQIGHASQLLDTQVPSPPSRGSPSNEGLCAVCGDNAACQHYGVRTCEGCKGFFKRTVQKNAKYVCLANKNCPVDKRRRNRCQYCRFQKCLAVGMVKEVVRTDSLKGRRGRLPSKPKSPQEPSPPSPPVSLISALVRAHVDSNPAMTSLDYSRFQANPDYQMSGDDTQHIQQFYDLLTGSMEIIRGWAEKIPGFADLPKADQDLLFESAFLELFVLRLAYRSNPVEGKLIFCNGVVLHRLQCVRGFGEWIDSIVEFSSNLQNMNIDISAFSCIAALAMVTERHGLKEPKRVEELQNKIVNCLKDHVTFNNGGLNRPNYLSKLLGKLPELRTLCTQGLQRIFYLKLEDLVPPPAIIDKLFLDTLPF
Chain of X-box-binding protein 1 (Homo sapiens) (P17861 whole entry, looked up, the tested form may be a part): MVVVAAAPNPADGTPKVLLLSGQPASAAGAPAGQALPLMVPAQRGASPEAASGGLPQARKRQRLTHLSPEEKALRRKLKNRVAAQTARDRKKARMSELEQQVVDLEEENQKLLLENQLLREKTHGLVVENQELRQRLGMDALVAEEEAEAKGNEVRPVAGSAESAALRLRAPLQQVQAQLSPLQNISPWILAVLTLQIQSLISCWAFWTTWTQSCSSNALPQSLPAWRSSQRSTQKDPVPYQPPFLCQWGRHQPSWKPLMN
Chain of Glucocorticoid receptor (Homo sapiens) (P04150 whole entry, looked up, the tested form may be a part): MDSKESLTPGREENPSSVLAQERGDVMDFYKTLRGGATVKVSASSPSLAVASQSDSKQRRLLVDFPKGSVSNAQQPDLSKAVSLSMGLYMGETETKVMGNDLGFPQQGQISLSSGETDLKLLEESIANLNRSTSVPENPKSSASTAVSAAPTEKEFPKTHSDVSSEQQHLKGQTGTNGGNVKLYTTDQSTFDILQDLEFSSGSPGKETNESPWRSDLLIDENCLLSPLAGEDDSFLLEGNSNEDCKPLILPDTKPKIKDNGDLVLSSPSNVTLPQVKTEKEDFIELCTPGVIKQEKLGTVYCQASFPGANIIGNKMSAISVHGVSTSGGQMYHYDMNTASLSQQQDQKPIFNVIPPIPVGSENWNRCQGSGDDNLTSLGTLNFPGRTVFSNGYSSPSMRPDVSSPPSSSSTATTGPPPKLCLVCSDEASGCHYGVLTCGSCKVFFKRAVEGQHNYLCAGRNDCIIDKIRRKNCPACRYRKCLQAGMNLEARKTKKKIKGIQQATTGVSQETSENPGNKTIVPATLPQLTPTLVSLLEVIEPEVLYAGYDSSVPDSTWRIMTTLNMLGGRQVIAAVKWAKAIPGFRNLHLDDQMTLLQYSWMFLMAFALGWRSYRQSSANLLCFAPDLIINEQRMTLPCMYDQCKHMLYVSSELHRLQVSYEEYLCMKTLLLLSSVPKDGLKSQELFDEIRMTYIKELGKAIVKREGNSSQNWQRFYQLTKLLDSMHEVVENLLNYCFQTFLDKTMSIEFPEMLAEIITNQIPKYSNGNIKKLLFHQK
Chain of Transcriptional activator Myb (Homo sapiens) (P10242 whole entry, looked up): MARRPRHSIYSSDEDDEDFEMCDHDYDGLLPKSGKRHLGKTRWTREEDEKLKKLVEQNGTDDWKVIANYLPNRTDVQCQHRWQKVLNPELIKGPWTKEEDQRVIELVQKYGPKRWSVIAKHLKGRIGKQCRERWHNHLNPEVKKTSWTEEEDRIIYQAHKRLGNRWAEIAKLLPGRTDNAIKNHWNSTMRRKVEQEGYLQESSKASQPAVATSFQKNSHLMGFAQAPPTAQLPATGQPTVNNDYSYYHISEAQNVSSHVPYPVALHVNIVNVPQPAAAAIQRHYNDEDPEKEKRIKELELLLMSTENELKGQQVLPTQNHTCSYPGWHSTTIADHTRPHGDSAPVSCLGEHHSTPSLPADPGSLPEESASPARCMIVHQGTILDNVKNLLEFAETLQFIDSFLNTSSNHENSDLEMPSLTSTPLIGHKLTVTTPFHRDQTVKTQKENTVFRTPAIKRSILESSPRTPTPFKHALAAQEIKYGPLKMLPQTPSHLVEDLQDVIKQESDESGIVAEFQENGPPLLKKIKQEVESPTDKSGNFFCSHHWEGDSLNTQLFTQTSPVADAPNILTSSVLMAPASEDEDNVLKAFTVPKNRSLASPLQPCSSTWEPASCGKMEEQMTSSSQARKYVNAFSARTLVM
Chain of Nuclear receptor subfamily 1 group I member 3 (Homo sapiens) (Q14994 whole entry, looked up, the tested form may be a part): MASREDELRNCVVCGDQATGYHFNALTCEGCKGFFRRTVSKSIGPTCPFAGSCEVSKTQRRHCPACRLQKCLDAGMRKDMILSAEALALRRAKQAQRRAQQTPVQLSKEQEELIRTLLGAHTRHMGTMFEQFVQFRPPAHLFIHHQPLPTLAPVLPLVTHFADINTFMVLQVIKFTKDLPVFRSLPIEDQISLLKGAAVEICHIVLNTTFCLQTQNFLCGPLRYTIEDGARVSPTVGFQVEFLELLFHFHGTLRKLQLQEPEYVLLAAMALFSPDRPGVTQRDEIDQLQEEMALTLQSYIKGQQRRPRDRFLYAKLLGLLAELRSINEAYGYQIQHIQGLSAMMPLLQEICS
Chain of Steroid hormone receptor ERR1 (Homo sapiens) (P11474 whole entry, looked up, the tested form may be a part): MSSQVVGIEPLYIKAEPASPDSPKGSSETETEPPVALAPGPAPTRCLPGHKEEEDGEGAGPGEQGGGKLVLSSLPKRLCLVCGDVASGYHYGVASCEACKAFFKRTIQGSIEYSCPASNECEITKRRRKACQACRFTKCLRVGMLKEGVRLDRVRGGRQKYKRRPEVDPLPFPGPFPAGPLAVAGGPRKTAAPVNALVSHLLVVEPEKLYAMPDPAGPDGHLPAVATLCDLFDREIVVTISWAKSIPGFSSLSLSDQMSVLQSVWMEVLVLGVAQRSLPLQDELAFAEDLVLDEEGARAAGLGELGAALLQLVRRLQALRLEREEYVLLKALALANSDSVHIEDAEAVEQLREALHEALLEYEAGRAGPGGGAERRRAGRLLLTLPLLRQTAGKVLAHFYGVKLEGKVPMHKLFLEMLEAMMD

CCN(CC)c1ccc(C=O)c(O)c1
inactive: [1] | [2] | [4] | [5] | [6] | [7] | [8] | [9] | [10]
active: [3] 32.5 µM

CC(C)(C)c1cc(Cc2cc(C(C)(C)C)c(O)c(C(C)(C)C)c2)cc(C(C)(C)C)c1O
active: [3] 2.31 µM
inactive: [1] | [2] | [11] | [4] | [12] | [6] | [7] | [9] | [13]

O=C1C=CC(=O)N1c1ccccc1
inactive: [1] | [2] | [3] | [14] | [4] | [5] | [15] | [10] | [13]

Cc1ccc(S(=O)(=O)C(I)I)cc1
inactive: [2] | [15] | [9] | [10]
active: [1] 8.97 µM | [3] 9.01 µM

CC1=CC2C3C=CC(C3)C2C1C (centres undefined)
inactive: [1] | [2] | [14] | [7] | [8] | [16] | [13]
active: [3] 1.81 µM

CCOC(=O)C1CC(=O)C(=C(O)C2CC2)C(=O)C1 (centres undefined)
inactive: [1] | [2] | [17] | [3] | [5] | [18] | [7] | [19] | [16] | [13]

C=CC(=O)OCC(F)(F)C(F)(F)C(F)(F)C(F)(F)C(F)(F)C(F)(F)C(F)(F)C(F)F
inactive: [2] | [3] | [20] | [4] | [6] | [7] | [8] | [19] | [16] | [9]
active: [1] 89.1 µM

O=C1c2c(O)ccc(Nc3ccc(CCO)cc3)c2C(=O)c2c([N+](=O)[O-])ccc(O)c21
inactive: [1] | [2] | [17] | [20] | [4] | [7] | [8] | [19] | [15] | [16] | [13]

CCC(Cc1c(I)cc(I)c(N)c1I)C(=O)O (centres undefined)
inactive: [2] | [3] | [6] | [7] | [8] | [19] | [16] | [13]
active: [1] 55.5 µM

Source: PubChem BioAssay (EPA / NIEHS)
